# Source: PubChem BioAssay (The Scripps Research Institute Molecular Screening Center)
# NCOA2 inhibitor – inhibits human steroid receptor coactivator 2 | Q15596 | HEK293 GAL4-SRC2 luciferase reporter, luminescence | inhibition, % at 9 µM | hit rate 0.17% among 370,000 | AID 651957;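 active = inhibition above the mean inhibition of all tested compounds plus 3 SD, set per campaign, cut at about 52% in these data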
# Target sequence (Q15596 whole entry, looked up, the tested form may be a part): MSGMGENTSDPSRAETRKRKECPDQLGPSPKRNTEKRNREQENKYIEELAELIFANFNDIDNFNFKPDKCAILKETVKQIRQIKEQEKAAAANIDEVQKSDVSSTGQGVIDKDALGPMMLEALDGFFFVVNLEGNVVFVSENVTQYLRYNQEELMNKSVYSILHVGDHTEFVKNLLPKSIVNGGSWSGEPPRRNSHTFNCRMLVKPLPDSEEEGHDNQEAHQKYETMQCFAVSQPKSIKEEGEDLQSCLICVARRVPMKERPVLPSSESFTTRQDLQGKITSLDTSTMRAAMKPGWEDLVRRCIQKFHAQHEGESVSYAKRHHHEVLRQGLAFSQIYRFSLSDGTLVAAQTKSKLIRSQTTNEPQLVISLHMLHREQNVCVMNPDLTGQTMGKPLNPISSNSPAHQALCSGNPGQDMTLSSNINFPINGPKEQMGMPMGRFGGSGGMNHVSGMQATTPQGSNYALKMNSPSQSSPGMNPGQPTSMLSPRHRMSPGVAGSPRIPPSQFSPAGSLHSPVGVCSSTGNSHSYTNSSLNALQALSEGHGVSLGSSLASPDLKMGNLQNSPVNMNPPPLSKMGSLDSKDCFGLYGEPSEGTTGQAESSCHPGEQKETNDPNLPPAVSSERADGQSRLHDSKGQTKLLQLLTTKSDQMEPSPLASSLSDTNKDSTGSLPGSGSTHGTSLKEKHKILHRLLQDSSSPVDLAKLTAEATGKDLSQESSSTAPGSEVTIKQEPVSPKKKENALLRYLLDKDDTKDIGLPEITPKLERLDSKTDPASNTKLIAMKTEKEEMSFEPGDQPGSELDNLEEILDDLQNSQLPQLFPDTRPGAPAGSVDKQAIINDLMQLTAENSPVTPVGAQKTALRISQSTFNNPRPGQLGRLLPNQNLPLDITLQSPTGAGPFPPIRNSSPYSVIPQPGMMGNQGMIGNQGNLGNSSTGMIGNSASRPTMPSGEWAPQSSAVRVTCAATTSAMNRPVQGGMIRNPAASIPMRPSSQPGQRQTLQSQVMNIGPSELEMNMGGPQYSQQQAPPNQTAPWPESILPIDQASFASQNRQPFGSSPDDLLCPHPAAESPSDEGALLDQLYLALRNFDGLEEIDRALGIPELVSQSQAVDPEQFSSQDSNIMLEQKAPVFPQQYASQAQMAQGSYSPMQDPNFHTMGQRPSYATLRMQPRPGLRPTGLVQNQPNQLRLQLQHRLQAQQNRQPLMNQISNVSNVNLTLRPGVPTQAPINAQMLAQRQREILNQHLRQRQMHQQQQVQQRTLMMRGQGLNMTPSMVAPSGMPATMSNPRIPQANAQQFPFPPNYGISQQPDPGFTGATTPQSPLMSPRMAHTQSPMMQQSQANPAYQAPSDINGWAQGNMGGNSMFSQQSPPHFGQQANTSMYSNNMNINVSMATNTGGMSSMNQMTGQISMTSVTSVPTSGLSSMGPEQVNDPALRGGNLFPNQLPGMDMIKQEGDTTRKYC
# GalR3 antagonist – human GalR3 antagonism; HEK293 GalR3-CNG cAMP membrane potential fluorescence; galR3 body fused to GalR1 C-terminus; inhibition, % at 3 µM; hit rate 0.44% among 360,000;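 active = inhibition above the screen-wide average plus 3 SD, cut at about 13% in these data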;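 also: forskolin and galanin both at EC90 stimulate the cells; cAMP rise reported by CNG channel membrane potential dye signal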
# SRC1 inh – inhibitors of human steroid receptor coactivator 1 (SRC1). inhibition, % at 3.6 µM. AID 588354. HEK293 GAL4-SRC1 luciferase reporter, luminescence. hit rate 0.12% among 360,000;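 active = inhibition above the campaign mean plus 3 SD, with each screening campaign given its own cutoff, cut at about 60% in these data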
# LRH-1 inv ag – suppresses constitutive activity of human LRH-1; HEK293T StAR-luciferase reporter, LRH-1 transfected, 24 h; inhibition, % at 3.6 µM; O00482; hit rate 0.13% among 360,000; AID 602396;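 active = inhibition above the mean inhibition of all tested compounds plus 3 SD, cut at about 73% in these data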
# NR2F2 inh – inhibitors of human COUP-TFII (NR2F2) | P24468 | HEK293T NGFI-A luciferase reporter, luminescence | inhibition, % at 8.6 µM | hit rate 0.7% among 370,000 | AID 686940;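 active = inhibition above a per-plate cutoff, mean inhibition of test wells between control levels plus 3 SD, cut at about 38% in these data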;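 also: cells cotransfected with COUP-TFII expression vector driving the NGFI-A reporter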
# SRC3 inh – inhibits human SRC3 coactivator; Q9Y6Q9; HEK293 GAL4-SRC3 luciferase reporter, luminescence; inhibition, % at 3.6 µM; hit rate 0.17% among 360,000; AID 588352;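 active = inhibition above a per-campaign cutoff, the mean of all compounds plus 3 SD, cut at about 60% in these data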;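 also: higher means less SRC3-driven luciferase light from the GAL4 reporter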
# Gal4-VP16 ctr – VP16 inhibition counter-screen for COUP-TFII | shares compounds with NR2F2 inh | HEK293 Gal4-VP16 luciferase reporter, luminescence | inhibition, % at 8.5 µM | hit rate 25% among 2,500; in the data active = inhibition above about 13%
# COUP-TFII conf – confirmation of human COUP-TFII (NR2F2) inhibitors. shares compounds with NR2F2 inh. HEK293 NGFI-A luciferase reporter, luminescence. inhibition, % at 8.5 µM. hit rate 45% among 2,500;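 active = mean inhibition over three repeats above a set limit taken from the earlier primary screen, cut at about 38% in these data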
# Numbers stand for hits; n = inactive; x = not tested or not shown. An excerpt weighted towards active compounds, which were near 1.1% of everything screened.
SMILES,NCOA2 inhibitor,GalR3 antagonist,SRC1 inh,LRH-1 inv ag,NR2F2 inh,SRC3 inh,Gal4-VP16 ctr,COUP-TFII conf
CC(C)(C)c1ccc(C(=O)Nc2ccc(NC(=O)C(=O)O)cc2)o1,59,n,n,n,42,n,n,n
Cc1cc(Nc2ccccc2)n(-c2ccccc2)n1,n,n,n,n,n,n,x,x
COc1cccc(-n2cc(CN(C)Cc3nc(Cc4cccc(F)c4)no3)cn2)c1,n,n,n,n,n,n,x,x
COc1cccc(C(C)(O)c2nc(-c3ccccc3)cs2)c1 (stereo not drawn),n,n,n,n,n,n,x,x
COc1ccc2c(CCN3C(=O)c4ccccc4C3=O)c(-c3c(CCN4C(=O)c5ccccc5C4=O)c4ccccc4n3C(=O)OC(C)(C)C)[nH]c2c1,x,x,x,x,n,x,x,x
CC(=O)Oc1ccc(C2C3=C(CC(C)(C)CC3=O)Nc3cc4c(cc32)OCCO4)cc1 (stereo not drawn),n,n,n,n,n,n,x,x
Cc1cccnc1CN1CCN(C(=O)c2cc(COc3ccc4ncccc4c3)on2)CC1,n,n,n,n,63,n,n,38
COC(=O)[C@H](CC(C)C)N1Cc2nnn(Cc3ccc(C)cc3)c2-c2cc(F)ccc2S1(=O)=O,n,x,x,x,n,x,x,x
CCN(CC)S(=O)(=O)c1cccc(C(=O)Nc2ccc(C#N)cc2)c1,n,n,n,n,55,n,n,40
C[C@@H]1Cc2cc(O)c(O)c(O)c2C(=O)O1,n,x,x,x,n,x,x,x
Cc1sc(NC(=O)c2ccco2)c(C(c2cccnc2)N2CCN(CCO)CC2)c1C (stereo not drawn),n,n,n,n,n,n,x,x
COc1ccc(C(C)=O)cc1CSc1nnc(Nc2ccccc2)s1,n,n,n,n,50,n,n,n
Cc1c(CC(=O)NCCCC(=O)O)c(=O)oc2cc3c(cc12)CCC(C)(C)O3,75,n,n,n,51,n,61,n
Cc1nc2ccc(NC(=O)c3cccs3)cc2c(=O)n1Cc1ccc(Cl)cc1,n,n,n,n,59,n,n,46
Cc1cc(C(=O)O[C@@H]2CCC[C@@]3(C(=O)N(Cc4ccccc4)c4ccccc43)[C@H]2NC(=O)CCc2ccccc2)no1,n,x,x,x,n,x,x,x
CCOc1ccc(NC(=O)c2cc(-c3ccc(Cl)cc3)nc3ccccc23)cc1,n,x,x,x,n,x,x,x
CN(CC(=O)Nc1ccc(Cl)c(C(F)(F)F)c1)C(=O)Cc1n[nH]c(=O)c2ccccc12,n,n,n,n,46,n,n,n
FC(F)(F)c1ccc2nc(CNc3nc(N4CCOCC4)nc4c3ncn4-c3ccsc3)[nH]c2c1,x,x,x,x,68.8,x,23.4,42.5
CC(C)(C)c1ccc(-c2nnc3sc(-c4ccccn4)nn23)cc1,n,n,n,n,41,n,n,52
COc1ccc(NC(=O)[C@@H]2CCCN2S(=O)(=O)c2cccc3cccnc23)cc1,n,n,n,n,n,n,x,x
CCOC(OCC)P(=O)(CNC(c1ccccc1)(c1ccccc1)c1ccccc1)OCC (stereo not drawn),n,x,x,x,n,x,x,x
Clc1cc2cccnc2c2ncccc12,n,n,n,n,n,n,x,x
CN1C/C(=C\c2ccc(N3CCOCC3)cc2)C(=O)/C(=C/c2ccc(N3CCOCC3)cc2)C1,n,n,n,n,n,n,x,x
Cc1ccc(NC(=O)CCN2CCN(CCO)CC2)cc1,n,n,n,n,n,n,x,x
COc1ccccc1CCn1cnc(-c2ccccc2OC)c1C(C)C,n,n,x,x,n,x,x,x
SMILES,NCOA2 inhibitor,GalR3 antagonist,SRC1 inh,LRH-1 inv ag,NR2F2 inh,SRC3 inh,Gal4-VP16 ctr,COUP-TFII conf
CCCCNC(=O)OCCCN1CCC2(CCC(c3ccccc3)CC2)C1=O (stereo not drawn),n,x,x,x,n,x,x,x
O=C(Nc1cc(S(=O)(=O)N2CCCCC2)ccc1Cl)c1ccccc1NS(=O)(=O)c1ccc(F)cc1,n,n,n,n,47.4,n,n,n
C=CCN1C(C(=O)OC)CN(Cc2cn(Cc3ccc(OC)cc3)nn2)CCS1(=O)=O (stereo not drawn),n,x,x,x,n,x,x,x
CCOC(=O)N1CCC(NC(=O)C2CCCN(Cc3nc(-c4cccc(C)c4)oc3C)C2)CC1 (stereo not drawn),n,n,n,n,42.3,n,n,n
CCc1csc(N2[C@H](CN(CCOC)S(=O)(=O)c3ccccc3[N+](=O)[O-])[C@H](c3ccccc3)[C@@H]2CO)n1,n,x,x,x,n,x,x,x
Cc1ccc(NCC(=O)Nc2cccc(S(=O)(=O)N(C)C)c2)cc1S(=O)(=O)N1CCCCCC1,n,n,n,n,49,n,n,n
